# PubChem BioAssay (NCATS)
# Several values for one entry are separate records, joined by “and”; a condition that tells them apart may be missing. Identical values can stand only once. Records with an inconclusive call do not appear. Values without a mark were called inactive. Activity calls are given as the source filed them. Calls follow the shape of the dose curve; as a rule, active = well fitted cell-killing curve with a large enough effect; inconclusive = small, poorly fitted or top-dose-only effect; inactive = flat fitted curve, though single readings scatter.
# Test: Cellular viability qHTS for adrenocortical cancer (ACC) cell line NCI-H295R (AID 1963990); also: nearly all actives have a fitted effect of over 60% in size;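 as to activity change, negative = viability loss: 0% = DMSO only wells and -100% = full killing with cytotoxic reference compound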
# Details: CellTiter-Glo ATP luminescence, 48 h; series mostly up to 46.1 µM; activity change, negative = viability loss: at the top concentration
# How it was run: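 Luminescent ATP read-out (CellTiter-Glo, 20 min RT) after 48 h drug exposure of NCI-H295R cells; a titration up to 46 uM final. Data normalized to doxorubicin (100% inhibition) and DMSO (0%); 4-parameter fit gives IC50, max response.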
# Potency is read from the fitted curve at half-maximal effect.
SMILES,Potency,"activity change, negative = viability loss"
Oc1ccc(Cl)cc1Cc1ccccc1,12.6 µM (active) and 23.1 µM (active),
COc1cc(C)[nH]c(=O)c1CNC(=O)c1c(C)n([C@H](C)C2CCOCC2)c2ccccc12,,-1.15%
CN[C@@H](C)[C@H](O)c1ccccc1,,-2.39%
CC(C)=CC1C(C(=O)OCN2C(=O)C3=C(CCCC3)C2=O)C1(C)C (stereo not drawn),,-22.9%
CC1NCCOC1c1ccccc1 (stereo not drawn),,-1.27%
CCN(CC)CCOC(=O)C(C)(c1ccccc1)c1ccccc1,,-8.43%
NCc1cccnc1,,7.63%
O=C(O)COc1ccccc1,,-21.5%
Cc1cccc(C)c1NC1=NCCCS1,,-13.3%
NCC(O)c1ccc(O)cc1 (stereo not drawn),,-11.9%
C[C@@H]1O[C@@H](O[C@@H]2C=C3CC[C@@H]4[C@H](CC[C@]5(C)[C@@H](c6ccc(=O)oc6)CC[C@]45O)[C@@]3(C)CC2)[C@H](O)[C@H](O)[C@H]1O,11.2 nM (active) and 7.3 nM (active),
CC1OC(C)OC(C)O1 (stereo not drawn),,1.98%
CCCC[N+]1(C)[C@@H]2CC(OC(=O)[C@H](CO)c3ccccc3)C[C@H]1[C@@H]1O[C@@H]12 (stereo partly drawn),,-2.16%
Cc1ncc(CNC(=O)N(CCCl)N=O)c(N)n1,,-19.8%
COC(=O)C1=CCCN(C)C1,,1.69%
COCC(=O)N(c1c(C)cccc1C)C(C)C(=O)OC (stereo not drawn),,-1.18%
C[C@@H]1CC[C@@]2(OC1)O[C@H]1C[C@H]3[C@@H]4CC=C5C[C@@H](O[C@@H]6O[C@H](CO)[C@@H](O[C@@H]7O[C@@H](C)[C@H](O)[C@@H](O)[C@H]7O)[C@H](O)[C@H]6O[C@@H]6O[C@@H](C)[C@H](O)[C@@H](O)[C@H]6O)CC[C@]5(C)[C@H]4CC[C@]3(C)[C@H]1[C@@H]2C,2.24 µM (active),
O=c1cccc2n1CC1CNC[C@H]2C1,,6.37%
CC1(C)CC(O)CC(C)(C)N1O,,-20.6%

SMILES,Potency,"activity change, negative = viability loss"
CC(C)(N)Cc1ccc(Cl)cc1,,-14.1%
Oc1cc(Cl)ccc1Oc1ccc(Cl)cc1Cl,3.16 µM (active) and 18.4 µM (active),
COc1cc(C[C@@H](C)N)c(OC)cc1C,,-2.92% [at 92.7 µM]
C=CCC1(C(C)CC)C(=O)NC(=O)NC1=O (stereo not drawn),,-5.51%
Cc1ccc(N=CN(C)C=Nc2ccc(C)cc2C)c(C)c1,,-1.16%
CCCN1CCO[C@@H]2c3cc(O)ccc3OC[C@H]21,,-1.59%
NCC(CC(=O)O)c1ccc(Cl)cc1 (stereo not drawn),,-4.36% [at 0.587 µM]
O=C(CCCCl)c1ccc(F)cc1,,-2.22%
CCOP(=S)(OCC)Oc1cc(C)nc(C(C)C)n1,,-14.9%
COc1cc(CC(C)N)cc(OC)c1OC (stereo not drawn),,-13.3% [at 92.7 µM]
COc1ccc(OC)c(CC(C)N)c1 (stereo not drawn),,-19.1% [at 92.7 µM]
COC(=O)C(Cl)C(=O)OC,,-9.07%
COc1cc(N)c(Cl)cc1C(=O)NC1CN2CCC1CC2 (stereo not drawn),,-7.34%
C=CCN1CC[C@]23CCCC[C@H]2[C@H]1Cc1ccc(O)cc13,,-23.9%
CCC(=O)OC1(c2ccccc2)CCN(C)CC1,,-9.95% [at 92.7 µM]
Nc1ccc(Cl)cc1,,3.06% [at 92.7 µM]
CN1[C@H]2CC(O)C[C@H]1[C@H]1O[C@H]12 (stereo partly drawn),,-0.999%
CN1CCC(O)(c2ccc(F)cc2)C(C(=O)c2ccc(F)cc2)C1 (stereo not drawn),,0.871%
O=C(N/N=C/c1ccc([N+](=O)[O-])o1)c1cc([N+](=O)[O-])cc([N+](=O)[O-])c1O,,-21.8%
